According to PubChem BioAssay (NCI):
This is part of a sample that, as a whole, favours compounds with a hit. Of some 83,000 tested, about 20% had one in any assay.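 Plates (96-well) were seeded with cells, treated with compound at one concentration, and incubated for 48 hours before percent growth was determined.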 A number with no mark means an inactive call. Calls of active or inactive are those of the source. The calls were made as follows: active = growth percent below 10; inactive = the rest.

What follows are compounds tested on HL-60(TB) leukemia (assay: NCI-60 one-dose screen, 48 h (100 = growth as untreated, 0 = no growth, -100 = all killed)). Details: 10 µM unless noted.
Compound `COc1cc(/C=C/c2cc(/C=C/c3ccc(O)c(OC)c3)n(-c3ccccc3)c(=O)n2)ccc1O` has a growth of 70.9%.
With `CCN1CCN(CCNc2nccc(-c3c(-c4cccc(OC)c4)nc4occn34)n2)S1(=O)=O` the growth was 119%.
In the case of `COc1cc(CNC(=O)c2ccsc2Nc2ccnc(C(F)(F)F)c2)ccc1O`, the growth is reported as 102%.
`Cc1ccc(-c2nc(C#N)c(S(=O)(=O)n3nc(C)cc3N)o2)cc1` showed a growth of 16.6%.
`COCC(=O)Oc1cc(-c2ccc(C)cc2C)c(OC(=O)COC)c(-c2ccc(C)cc2C)c1` gave a growth of 36.9%.
`CCN(c1cc(-c2ccc(CN3CCC(/C=C/S(=O)(=O)c4ccccc4)CC3)cc2)cc(C(=O)NCc2c(C)cc(C)[nH]c2=O)c1C)C1CCOCC1` showed a growth of 23.4%.
With `O=C1Nc2ccc(Cl)cc2/C1=N/c1nc(-c2ccc(F)cc2)cs1` the growth was -36.7% (active).
`O=C1/C(=C/c2ccc(-c3ccc(Cl)cc3)o2)SC(=S)N1CCc1ccc(O)cc1` was tested, and the growth was 8.32% (active).
`N#Cc1nc2c(S(=O)(=O)c3ccccc3)c(N)n(Cc3cccnc3)c2nc1C#N` gave a growth of 53%.
`CCC(C)Oc1cc(/C=N/NC(=O)c2cnn3c2NC(c2ccccc2)C3)ccc1OC` (stereo not drawn) was tested, and the growth was 32.2%.
With `CCCCNc1nc(NN2C(=O)c3cccc4cccc(c34)C2=O)nc(-n2cnc3ccccc32)n1` the growth was 94.2%.
`CCCCCCNC(=O)Oc1ccc(/C(=C(\C)c2ccccc2)c2ccc(OCCCN(C)C)cc2)cc1` showed a growth of 78%.
Work on `O=C(Cc1ccc(Nc2ccnc(C(F)(F)F)c2)cc1)N/N=C/c1ccccc1O` yielded a growth of 69.1%.
